AmpC no deterg = blocks E. coli AmpC beta-lactamase in detergent-free assay; P00811; AmpC nitrocefin hydrolysis, absorbance 480 nm, 0.0001% Triton; Potency, µM (series often up to 57.1 µM), most hits filed as inhibitors; 330,000 tested, 0.52% active; note: nearly all actives have a fitted effect of over 20% in size
Target sequence (P00811 whole entry, looked up): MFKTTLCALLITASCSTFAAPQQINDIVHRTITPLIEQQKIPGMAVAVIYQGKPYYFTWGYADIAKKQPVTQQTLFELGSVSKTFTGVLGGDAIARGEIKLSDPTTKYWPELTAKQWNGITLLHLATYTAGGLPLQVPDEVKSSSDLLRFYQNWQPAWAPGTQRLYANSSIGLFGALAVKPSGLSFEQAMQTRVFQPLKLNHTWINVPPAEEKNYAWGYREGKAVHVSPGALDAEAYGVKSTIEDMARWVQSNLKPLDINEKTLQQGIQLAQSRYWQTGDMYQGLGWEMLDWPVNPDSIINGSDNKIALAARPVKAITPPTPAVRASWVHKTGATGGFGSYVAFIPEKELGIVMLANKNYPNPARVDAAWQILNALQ
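20 mM phosphate pH 7.0 + 0.01% (detergent screen) or 0.0001% Triton X-100; 5.3 nM AmpC reagent; cpd preinc 15 min RT; nitrocefin (800 uM stock) to start; A480 q20 s × 4 min; Activity was normalised to no-enzyme and no-compound control wells.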
SARS PLpro yeast = SARS-CoV PLP inhibition in yeast. AID 485353. Potency, µM (doses to about 32.9 µM), hits mostly activators. S. cerevisiae expressing SARS-CoV PLpro, growth rescue. 330,000 tested, 0.19% active; calls by dose curve; note: nearly all actives have a fitted effect of over 55% in size
Sm TGR inh = blocks Schistosoma mansoni thioredoxin glutathione reductase; Q962Y6; purified TGR, DTNB reduction, TNB absorbance 405 nm; Potency, µM (titrated, usually from 114 µM), hits mostly inhibitors; 360,000 tested, 3% active; AID 485364; note: nearly all actives have a fitted effect of over 60% in size
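First, TGR (20 nM dispensed) and NADPH were mixed with compound. Second, a 15 min room-temperature incubation followed. Third, further NADPH and then DTNB were added to start the reaction. Finally, TNB absorbance was monitored kinetically.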
Pf growth 48h = P. falciparum growth inhibition at 48 hours (one generation) | P. falciparum luciferase growth in erythrocytes, 48 h | Potency, µM (highest dose often 28.7 µM), most hits filed as inhibitors | 310,000 tested, 5.9% active | AID 504832
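Luciferase-expressing parasites in RBCs, 2% Hct / 0.1% parasitemia final; RPMI 1640 + 0.5% Albumax; 37 C, 5% CO2, one generation; luminescence read-out, lower signal = inhibition.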
AmpC detergent = AmpC beta-lactamase inhibition with detergent present; P00811; AmpC hydrolysis of nitrocefin, absorbance 480 nm, 0.01% Triton; Potency, µM (highest dose often 114 µM), actives largely listed as inhibitors; 370,000 tested, 0.041% active; AID 485294; note: nearly all actives have a fitted effect of over 25% in size
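AmpC (5.3 nM in the dispensed reagent) in 20 mM phosphate pH 7.0 with 0.01% (detergent screen) or 0.0001% Triton X-100 was preincubated with compounds for 15 min at room temperature. Nitrocefin was then added from an 800 uM solution, and hydrolysis was followed at 480 nm.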
Pf growth 96h = P. falciparum growth inhibition at 96 hours | P. falciparum luciferase reporter growth, 96 h | Potency, µM (highest dose often 28.7 µM), most hits filed as inhibitors | 320,000 tested, 6.9% active | AID 504834
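Plates of compound plus infected erythrocytes (2% hematocrit, 0.05% parasitemia final) incubate 96 hours, 37 C, 5% CO2. Detection reagent added; reduced luminescence from the parasites' luciferase reporter flags inhibition.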
Of the large screens only hits and unclear results are named; the others gave an inactive call. The list is not random: actives were taken first. Their share in the collection is about 12%. Unless noted, calls come from the whole dose curve; as a rule, active = well fitted curve in the direction sought with a large enough effect; inconclusive = small, poorly fitted or top-dose-only effect, or another doubt; inactive = no such curve, though single readings can be large; an effect the other way counts as inactive or inconclusive.

O=C(/C=C/c1ccco1)NCCc1ccc(F)cc1	Sm TGR inh 7.1µM
CC(C)C(=O)NC(NC(=S)Nc1cccc2cccnc12)C(Cl)(Cl)Cl (stereo not drawn)	AmpC no deterg 10µM, Pf growth 48h inconclusive
C[C@H](CO)N1C[C@H](C)[C@@H](CN(C)Cc2ccncc2)Oc2c(NC(=O)C3CC3)cccc2C1=O	none (no result: Sm TGR inh, Pf growth 48h, AmpC detergent, Pf growth 96h)
CC1=C(C)C(OCCBr)N(c2cc(O)c(Cl)cc2F)C1=O (stereo not drawn)	Sm TGR inh 28.2µM
NS(=O)(=O)c1ccc(CCNC(=O)C2CCN(S(=O)(=O)c3ccc(Br)s3)CC2)cc1	none
O=C(COC(=O)Cc1ccc(Cl)cc1)NCc1ccco1	none (no result: Sm TGR inh, Pf growth 48h, AmpC detergent, Pf growth 96h)
CCCCNS(=O)(=O)c1ccc2nc(-c3cccnc3)cc(C(=O)NCCC)c2c1	none (no result: AmpC no deterg, SARS PLpro yeast, Pf growth 48h, Pf growth 96h)
O=C(CCn1c(=O)c2cccn2c2cccnc21)N1CCN(c2cccc(Cl)c2)CC1	Pf growth 48h 9.3µM, Pf growth 96h inconclusive
Cc1ccc(C(=O)N2CCCCC2CCN2CCCCC2)cc1 (stereo not drawn)	none (no result: AmpC no deterg, SARS PLpro yeast, Pf growth 48h, Pf growth 96h)
CCN(c1ccccc1)S(=O)(=O)c1ccc(Cl)c(NC(=O)COC(=O)C2CC2C)c1 (stereo not drawn)	none
CCC(=O)N1CCc2cc(CNS(=O)(=O)c3cc(Cl)ccc3OC)ccc21	none (no result: AmpC no deterg, SARS PLpro yeast, Pf growth 48h, Pf growth 96h)
Cc1[nH]c2ccccc2c1/C=N/Nc1ccc(F)cc1F	Sm TGR inh 50µM, Pf growth 48h inconclusive, AmpC detergent inconclusive, Pf growth 96h inconclusive
CC(C)(C)c1ccc(NC(=O)N2CCN(c3ccc([N+](=O)[O-])cn3)CC2)cc1	Pf growth 48h 5.22µM, Pf growth 96h 2.33µM
O=C(COC(=O)Cc1cccc(C(F)(F)F)c1)NC1CCS(=O)(=O)C1 (stereo not drawn)	Pf growth 48h inconclusive
O=C(Cn1c2[n+](c3ccccc31)CC(O)CS2)c1ccccc1 (stereo not drawn)	Pf growth 48h 2.1µM
Cc1ccc(-n2nc3c(c2NC(=O)CC(C)C)CS(=O)C3)cc1 (stereo not drawn)	Sm TGR inh 50µM
CCOc1ccc(OCC)c(NC(=O)CN2CCN(CC(=O)NC(C)C)CC2)c1	Pf growth 96h 13.1µM
CCOc1ccc(/C(C)=N/N2C(=O)C(CC(=O)Nc3ccc(OC)cc3[N+](=O)[O-])SC2=Nc2cccc(C)c2C)cc1 (stereo not drawn)	Sm TGR inh 18µM, Pf growth 48h 2.1µM, Pf growth 96h 2.3µM
Cc1ccc(OCC(=O)Nc2c(C(=O)c3ccc(Cl)cc3)oc3ccccc23)cc1C	none (no result: AmpC no deterg, SARS PLpro yeast, Pf growth 48h, Pf growth 96h)
CC(=O)N1CCOc2ccc(S(=O)(=O)N3CC(C)CC(C)C3)cc21 (stereo not drawn)	Pf growth 96h 9.3µM
Nc1nc2ccc(C(=O)N3CCCCC3)cc2s1	Pf growth 96h 4.15µM
Cc1cc2n(n1)CCC(=O)N2Cc1ccc(C(=O)Nc2ccc(Br)c(C)c2)cc1	none (no result: AmpC no deterg, SARS PLpro yeast, Pf growth 48h, Pf growth 96h)
CCOC(=O)c1c(C)[nH]c(C(=O)OCC(=O)N2CCN(S(=O)(=O)c3ccc(C)cc3C)CC2)c1C	Pf growth 48h 15µM, Pf growth 96h 7.4µM
CCOC(=O)C1CCN(C(=O)CCCn2c(=O)c3cccn3c3cccnc32)CC1	Sm TGR inh 79µM, Pf growth 96h inconclusive
Cc1cc(C)cc(NC(=O)c2cc(S(=O)(=O)N3CCOCC3)cn2C)c1	none (no result: AmpC no deterg, SARS PLpro yeast, Pf growth 48h, Pf growth 96h)
Cc1c(NC(=O)c2nc3ccccc3nc2N2CCCCC2)cccc1[N+](=O)[O-]	none (no result: AmpC no deterg, SARS PLpro yeast, Pf growth 48h, Pf growth 96h)
O=C1N=C(N2CCCC2C(=O)O)S/C1=C\c1ccco1 (stereo not drawn)	Sm TGR inh 7.1µM, Pf growth 48h inconclusive
COc1ccc(/C=N/Nc2nc(Nc3ccccc3)nc(N3CCCCC3)n2)c(OC)c1	AmpC no deterg inconclusive, Pf growth 48h inconclusive
CCOC(=O)C(C)N1C(=O)S/C(=C/c2cc(C)n(-c3ccncc3)c2C)C1=O (stereo not drawn)	Pf growth 48h inconclusive, Pf growth 96h 13µM
Cc1ccc(S(=O)(=O)NCC(=O)OCC(=O)NCc2cccs2)cc1	none
COc1ccc(C2c3c(ccc4ccccc34)Oc3ncn4nc(Cc5ccccc5)nc4c32)cc1OC (stereo not drawn)	Pf growth 48h 1.65µM, Pf growth 96h 1.47µM
Cc1[nH]c2ccccc2c1C(=O)CSc1ccccc1	Pf growth 48h inconclusive, AmpC detergent inconclusive
CN(Cc1ccccc1)S(=O)(=O)c1ccc2c(c1)NC(=O)CC(=O)N2	Pf growth 96h 10µM
COc1ccc(N2CC(C(=O)N[C@@H](C)C(=O)NC3CCCCC3)CC2=O)cc1 (stereo partly drawn)	none
COc1cccc(C(=O)OCCN(C)C(C)(C)C)c1	AmpC detergent inconclusive, Pf growth 96h 8.3µM (no result: Pf growth 48h)
CCOC(=O)C1CCCN(C2CC(=O)N(c3ccc(NC(C)=O)cc3)C2=O)C1 (stereo not drawn)	Sm TGR inh 44.7µM, Pf growth 96h inconclusive
COc1ccc(-c2cc(C(F)(F)F)n3nc(C(=O)Nc4sc5c(c4C(=O)OC(C)C)CCC(C)C5)cc3n2)cc1 (stereo not drawn)	none (no result: AmpC no deterg, SARS PLpro yeast, Pf growth 48h, Pf growth 96h)
Cc1[nH]c(-c2ccccn2)nc(=S)c1Cl	Pf growth 48h inconclusive, Pf growth 96h inconclusive
CCn1c(SCc2cccc(C(F)(F)F)c2)nnc1-c1ccco1	Sm TGR inh 28µM, Pf growth 48h inconclusive, Pf growth 96h inconclusive
NNC(=O)c1cc(Br)cs1	AmpC detergent inconclusive
COC(=O)C1=C(c2ccc(F)cc2OCc2ccccc2)C[C@@H]2CC[C@H]1N2C(=O)NCc1ccc(OC)cc1	Pf growth 48h 13µM, Pf growth 96h inconclusive
CCCCn1c(N)c(C(=O)NCc2cccs2)c2nc3ccccc3nc21	Pf growth 48h inconclusive, AmpC detergent inconclusive, Pf growth 96h inconclusive

High-throughput results from PubChem.
